Sampled rows, rich in hits. Any-hit rate of the full collection: about 3.4%.
PGC1a acetyl inh: lowers PGC1a acetylation signal in U2OS cells; inhibition, % at 15.6 µM; AlphaScreen anti-acetyl-lysine; with virally co-expressed GCN5 acetyltransferase; AID 651687; 0.17% of 350,000 active;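 active = every replicate shows inhibition of at least 40%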
PAX8 inh HTS: lowers PAX8-driven luciferase in RMG-I cells; 1.2% of 360,000 active; inhibition, % at 12.6 µM; AID 652154; RMG-I TPO-luciferase reporter, SteadyGlo, 24 h;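 active = mean replicate inhibition at least 60% with every replicate also reaching 60%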;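 note: luciferase light reporting Pax8 driven TPO promoter activity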
rRNA inh HTS: inhibitors of bacterial rRNA selective over humanized ribosomes. GFP signal change (wild-type ribosome), % (concentration not given with the values). E. coli WT GFP vs humanized-ribosome RFP mutants, fluorescence, 24 h; active compounds read low; DMSO median 0, no signal -100. 1.6% of 350,000 active. AID 720706;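 active = significant combined selectivity score with lowered wild-type GFP, culture density cut under 30%, mutant RFP and density less affected; inactive = any of these conditions unmet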
LGR2 antag: inhibitors of bursicon-induced Drosophila LGR2 receptor cAMP signaling | AID 720647 | HEK293 LGR2, CRE-luciferase, bursicon-stimulated, 4 h | 0.35% of 380,000 active | inhibition, % at 9.99 µM;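 active = drop in luminescence signal, shown as inhibition above about 50% in the replicate tests, limit read from the data, passing the limit was not always enough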;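 note: agonist challenge used bursicon conditioned medium at about half maximal strength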
EWS-Fli inh: blocks EWS/Fli oncoprotein-driven transcription; A673 NR0B1-luciferase reporter, viability-normalised; inhibition, % at 12.6 µM; 0.67% of 350,000 active;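 active = mean inhibition of at least 50% after viability correction, with every replicate also passing that limit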;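 note: firefly luciferase signal divided by Alamar Blue viability fluorescence both relative to DMSO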
SIRT5 block: sirtuin-5 (human) deacylase inhibition | 1.1% of 330,000 active | Q9NXA8 | Purified SirT5, succinyl-peptide AMC, trypsin-coupled fluorescence | inhibition, % at 15 µM; in the data active = inhibition above about 15%
Target sequence (Q9NXA8 whole entry, looked up): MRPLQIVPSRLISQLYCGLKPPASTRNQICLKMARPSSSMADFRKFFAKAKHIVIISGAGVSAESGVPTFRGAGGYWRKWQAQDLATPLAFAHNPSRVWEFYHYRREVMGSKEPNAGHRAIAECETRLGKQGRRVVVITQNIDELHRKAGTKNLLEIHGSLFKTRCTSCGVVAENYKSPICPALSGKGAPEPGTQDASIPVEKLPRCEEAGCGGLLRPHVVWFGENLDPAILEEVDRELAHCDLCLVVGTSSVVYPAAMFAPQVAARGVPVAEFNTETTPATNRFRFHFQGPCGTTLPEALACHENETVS
Of the large screens only hits and unclear results are named; the others gave an inactive call.

COc1ccccc1C(=O)N1C[C@@H]2[C@H](c3ccccc31)[C@@H](CO)N2C(=O)C1CCCC1	none
CCSc1nc(COC(=O)NC)c(COC(=O)NC)n1C	none (no result: LGR2 antag, SIRT5 block)
C[C@H]1CN([C@@H](C)CO)S(=O)(=O)c2ccc(-c3cncnc3)cc2O[C@@H]1CN(C)C(=O)C1CCCCC1	none
C[C@H]1CN(C)C(=O)c2cccc(N(C)C)c2O[C@H]1CN(C)S(C)(=O)=O	none (no result: PGC1a acetyl inh, PAX8 inh HTS, LGR2 antag, EWS-Fli inh, SIRT5 block)
CC(C)CNC(=O)COC(=O)c1cc(S(=O)(=O)N2CCCCC2)ccc1N1CCOCC1	none (no result: PAX8 inh HTS, rRNA inh HTS, LGR2 antag, EWS-Fli inh, SIRT5 block)
COc1ccc(Nc2nc(NCc3ccco3)nc(N/N=C/c3ccccc3F)n2)cc1	rRNA inh HTS -27
Cc1ccc2[nH]c3c(Cl)ncnc3c2c1	rRNA inh HTS -29.3
C[C@@H](NC(=O)c1nc[nH]c1C(=O)N[C@@H](Cc1ccccc1)C(=O)OC(C)(C)C)c1ccccc1	PAX8 inh HTS 95 (no result: PGC1a acetyl inh)
CCN1CCN(c2ccc(NC(=O)c3ccc([N+](=O)[O-])o3)cc2Cl)CC1	PAX8 inh HTS 83, rRNA inh HTS -38 (no result: PGC1a acetyl inh)
Nc1c(C(=O)NCc2ccco2)c2nc3ccccc3nc2n1CCc1ccccc1	rRNA inh HTS -28 (no result: PGC1a acetyl inh)
COc1ccccc1C#Cc1ccc([C@H]2[C@@H](C#N)N(C(=O)C3CCCC3)[C@@H]2CO)cc1	none
CC(=O)N(c1cccc(C)c1)S(=O)(=O)c1ccc(Cl)cc1	PGC1a acetyl inh 53.0
CCC(=O)N1C[C@H](C)[C@H](OC)CN(C)C(=O)c2cc(NC(=O)NC3CCCC3)ccc2OC[C@@H]1C	none (no result: PAX8 inh HTS)
O=C(N[C@@H]1CC[C@H](CCNC(=O)C2CCCCC2)O[C@H]1CO)c1ccncc1	none
CC(C)CC#Cc1cnc2c(c1)C(=O)N([C@@H](C)CO)C[C@@H](C)[C@H](CN(C)C(=O)NC1CCCC1)O2	none (no result: PAX8 inh HTS)
Cc1ccccc1S(=O)(=O)N1[C@H](C#N)[C@H](c2ccc(C#CC3CCCCC3)cc2)[C@H]1CO	LGR2 antag 76
C/C=C/c1cccc(-c2nc(C(=O)NC3CCC3)cc3c2[C@H](CCO)N([S@@](=O)C(C)(C)C)C3)c1	none (no result: PGC1a acetyl inh, PAX8 inh HTS, LGR2 antag, EWS-Fli inh, SIRT5 block)
OCC1OC(Oc2c(Br)cc(Br)cc2Br)C(O)C(O)C1O (stereo not drawn)	PGC1a acetyl inh 63 (no result: SIRT5 block)
Cc1ccc(S(=O)(=O)CC(=O)Nc2ccc3nc(C)sc3c2)cc1	SIRT5 block 24 (no result: EWS-Fli inh)
Cc1ccc(S(=O)(=O)N2CC[C@H]3[C@H](CO)Nc4ccc(C#Cc5ccc(F)cc5)cc4[C@H]32)cc1	none
COC(=O)C[C@H]1CC[C@@H]2[C@H](COc3ccc(NC(=O)c4cccc(Cl)c4)cc3C(=O)N2C)O1	none (no result: PGC1a acetyl inh)
O=C(/C=C/c1ccc(O)c(O)c1)c1ccccc1O	rRNA inh HTS -32.0
Cc1cccc(NC(=O)C2CC(=O)n3ncnc3N2)c1 (stereo not drawn)	SIRT5 block 78.7
Cc1ccc(-n2c(=O)c3c4c(sc3n3c(=S)[nH]nc23)CCC4)cc1	none (no result: rRNA inh HTS, LGR2 antag)
CCOc1ccc(OCc2ccc(C(=O)O)o2)cc1	none (no result: PAX8 inh HTS, rRNA inh HTS, LGR2 antag, EWS-Fli inh, SIRT5 block)
COCCNC(=S)N(CCc1c(C)[nH]c2ccc(OC)cc12)Cc1ccco1	none
CO[C@H]1CN(C)C(=O)c2ccc(NS(=O)(=O)c3ccc(-c4ccccc4)cc3)cc2OC[C@@H](C)NC[C@@H]1C	none (no result: EWS-Fli inh)
COCCNc1nc2ccccc2n2cnnc12	SIRT5 block 17.2 (no result: PGC1a acetyl inh)
COc1cc2c(cc1OC)C(c1cc(Br)ccc1F)N(C(=O)CCl)CC2 (stereo not drawn)	EWS-Fli inh 58 (no result: PGC1a acetyl inh)
CCN(C(=O)CCN1C(=O)/C(=C/c2ccccc2)SC1=S)C1CCS(=O)(=O)C1 (stereo not drawn)	LGR2 antag 59
COCC(=O)Nc1ccc2c(c1)[C@H]1C[C@@H](CC(=O)NC3CCCCC3)O[C@H](CO)[C@H]1O2	none
CN(C)CC(=O)Nc1ccc2c(c1)[C@H]1C[C@@H](CC(=O)NCc3cccnc3)O[C@H](CO)[C@H]1O2	none (no result: PAX8 inh HTS)
CNC(=O)c1ccc(-c2cc3onc(-c4ccccc4)c3c(=O)n2C)cc1	rRNA inh HTS -28 (no result: SIRT5 block)
CCOC(=O)c1ccsc1NC(=O)CCS(=O)(=O)c1ccccc1	PAX8 inh HTS 64 (no result: PGC1a acetyl inh)
COC1(OC)C=CC(=O)C=C1NC(=O)c1ccccc1OC(C)=O	PAX8 inh HTS 68.8, EWS-Fli inh 55.2 (no result: PGC1a acetyl inh, SIRT5 block)
CCC(=O)N1CC(=O)N2[C@H](CO)[C@@H](c3ccc(C#CC(C)C)cc3)[C@H]2C1	none (no result: PGC1a acetyl inh, PAX8 inh HTS, LGR2 antag, EWS-Fli inh, SIRT5 block)
COc1cccc(NC(=O)N2CC(=O)N3[C@@H](CO)[C@H](c4ccc(C#CCC5CCCC5)cc4)[C@@H]3C2)c1	SIRT5 block 20
Cc1ccc(C)c(CSC2=NCCN2C(=O)Cc2ccc([N+](=O)[O-])cc2)c1	PAX8 inh HTS 95 (no result: PGC1a acetyl inh)
O=C(CCCN1C(=O)/C(=C\c2ccccc2)SC1=S)Nc1ccc(O)cc1C(=O)O	rRNA inh HTS -21
COc1ccccc1CCNC(=O)c1nc(-c2cccs2)no1	none
O=S(=O)(NCCc1ccccc1)c1cccc2cccnc12	rRNA inh HTS -25 (no result: SIRT5 block)
CCOC(=O)C1CSCCS(=O)(=O)N1Cc1cc(F)ccc1Br (stereo not drawn)	rRNA inh HTS -33.5 (no result: PGC1a acetyl inh)
CNC[C@H]1OCCCC[C@@H](C)Oc2ccc(NS(=O)(=O)c3ccc(OC)cc3)cc2C(=O)N([C@@H](C)CO)C[C@@H]1C	none (no result: SIRT5 block)
O=C(CN1C(=O)c2ccccc2S1(=O)=O)c1ccccc1Cl	PAX8 inh HTS 90, LGR2 antag 96, EWS-Fli inh 82 (no result: PGC1a acetyl inh)
O=C(Nc1ccc(C(F)(F)F)cc1)Nc1ccc2c(c1)[C@H]1C[C@H](CC(=O)N3CCc4ccccc4C3)O[C@@H](CO)[C@H]1O2	none
CC1=NN(c2ccccc2)C(=O)C1C=Nc1ccccc1O (stereo not drawn)	rRNA inh HTS -19
O=c1cc(C(F)(F)F)[nH]c2ccc(C(F)(F)F)cc12	rRNA inh HTS -50 (no result: PGC1a acetyl inh)
CN1C(=O)c2cc(NS(=O)(=O)c3ccc(Cl)cc3)ccc2OC[C@H]2O[C@@H](CC(=O)N3CCc4ccccc4C3)CC[C@H]21	none
CCCOc1ccc(-c2cc3onc(-c4ccccc4)c3c(=O)n2C)cc1	EWS-Fli inh 62 (no result: PGC1a acetyl inh, SIRT5 block)
NNC(=O)c1cccc(S(=O)(=O)Nc2cc(Cl)ccc2Cl)c1	rRNA inh HTS -20
COc1ccccc1NC(=O)C(=O)Nc1ccc2c(c1)N(C(=O)C1CC1)CCC2	PAX8 inh HTS 79 (no result: PGC1a acetyl inh)
